NADH enzymes = blocks coupling enzymes of NAD/NADH assays; coupled PK/LDH NADH assays, four targets; IC50, µM (highest dose often 10 µM); 0.02% of 65,000 active; AID 774;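 active means single-dose screening hits from any of four coupled enzyme assays that gave an IC50 when retested across doses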;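 further: the DPM-DC format reads NADH fluorescence rather than 340 nm absorbance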
PMK inhibit = S. pneumoniae PMK inhibition. purified PMK, PK/LDH-coupled NADH absorbance 340 nm. inhibition, % at 10 µM. 0.49% of 65,000 active. AID 539;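 active means top-ranked compounds by inhibition in the single 10 µM screen, taking a fixed number of the strongest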
DPM-DC inhibit = S. pneumoniae DPM-DC inhibition; purified DPM-DC, PK/LDH coupled NADH fluorescence; calls only at 10 µM; 0.49% of 65,000 active; AID 556;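 active means the 320 compounds with the highest percent inhibition in the single-dose primary screen, excluding strongly autofluorescent ones, cut at about 32% in these data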;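 further: kinetic rate of NADH fluorescence loss reporting ADP formed by the decarboxylase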
Fluor 339 460 = intrinsic fluorescence of library compounds, ex339/em460 – biochemical, MLSMR library, data from DPM-DC assay, artefact control, profiling panel; compound autofluorescence, ex339/em460 nm, NADH buffer; hits give high values; 1 = no-compound wells, NADH background; fluorescence fold increase at 10 µM; 5.5% of 65,000 active; AID 709;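 active means at 10 µM, mean starting fluorescence two-fold or more over control wells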;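 further: signal is the first read of a kinetic run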
MK inhibit = S. pneumoniae mevalonate kinase inhibition; purified MK, PK/LDH-coupled NADH absorbance 340 nm; inhibition, % at 10 µM; 0.48% of 65,000 active; AID 555;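 active means ranked among the strongest by inhibition in the single 10 µM screen, a fixed top-ranked set picked for dose follow-up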
Abs 340nm = compound absorbs light at 340 nm | compound absorbance at 340 nm, fold over control | fold change at 10 µM | 65,000 tested, under 10 active;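 active means at 10 µM dose, initial 340 nm absorbance at least 2 fold that of control wells; inactive means change under 2 fold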;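 further: initial absorbance extrapolated from kinetic A340 decline of NADH oxidation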
Large screens that a line does not name were inactive; [ ] = dose if it differs, or a comment. The list is not random: actives were taken first. Their share in the collection is about 6.5%.

CCC(=NCc1ccc2c(c1)OCO2)c1c(O)n(C2CCCCC2)c(=O)[nH]c1=O	none
Cc1c2ccncc2c(C)c2c1[nH]c1ccccc12	DPM-DC inhibit active[fluoresces], Fluor 339 460 2
COc1cc(CN2CCN(C(=O)COc3ccccc3)CC2)cc(OC)c1OC	MK inhibit 47
CCOc1cc(-c2nc3c(C)cccn3c2NCC2CCCO2)ccc1O (stereo not given)	Fluor 339 460 3.9 (not shown: DPM-DC inhibit)
CCOC(=O)c1c(C)n(Cc2ccco2)c2ccc(O)cc12	none
CN1C(=O)N(C)C(=O)C(CCc2ccccn2)(CCc2ccccn2)C1=O	none
Cc1cccn2c(NCC3CCCO3)c(C(C)C)nc12 (stereo not given)	Fluor 339 460 3.6 (not shown: DPM-DC inhibit)
Cc1c2cnn(CC(=O)N3CCC4(CC3)OCCO4)c(=O)c2c(C)n1Cc1ccc(F)cc1	PMK inhibit 29
O=C(Cn1ncc2c3ccccc3n(Cc3ccccc3)c2c1=O)N1CCC2(CC1)OCCO2	none
CCCC(=O)c1c(O)[nH]c(=O)[nH]c1=O	none
CCOc1ccc2[nH]c(=O)c(CN(CCO)C3(c4nnnn4C4CCCCC4)CCCCC3)cc2c1	none
CCOC(=O)C1SC2(C(F)(F)F)CC1(O)c1c(C)cc(C)nc1O2 (stereo not given)	none
CN1C(=O)N(C)C(=O)C(CCc2ccncc2)(Cc2ccc3c(c2)OCO3)C1=O	none
CCCCCCN=C(C)c1c(O)n(CCCC)c(=O)[nH]c1=O	none
Cc1ccnc(-n2c(C)nc3ccccc3c2=O)c1	none
CN(Cc1ccccc1)Cc1ccccc1OC(=O)N(C)C	none
CN1CCN(C(=O)COc2ccc(-c3nc4ccccc4s3)cc2)CC1	none
NC12CN3CN(CN(C3)C1)C2 (tested in a mixture with another compound)	none
COCCCn1c(N)c(C(=O)OC(C)COC)c2nc3ccccc3nc21 (stereo not given)	Fluor 339 460 3.9 (not shown: DPM-DC inhibit)
c1ccc2c(c1)[nH]c1cnccc12	Fluor 339 460 2.4 (not shown: DPM-DC inhibit)
Cn1c2ccccc2c2c(C(=O)N3CCC4(CC3)OCCO4)cn(C3CCCC3)c(=O)c21	Fluor 339 460 2.1 (not shown: DPM-DC inhibit)
COC(=O)c1c(C)n(Cc2ccc3c(c2)OCO3)c2ccc(O)cc12	none
CC(=O)N1CC(=O)Nc2ccc(Cl)cc2C1c1ccc(F)cc1 (stereo not given)	none
Fc1ccccc1N1CCN(Cc2c(F)cccc2F)CC1	MK inhibit 49
CCCCOC(=O)COc1cc(C)cc2oc(=O)c3c(c12)CCC3	none
CCC(C)NC(=O)c1c(N)n(Cc2ccc3c(c2)OCO3)c2nc3ccccc3nc12 (stereo not given)	Fluor 339 460 4 (not shown: DPM-DC inhibit)
CN(C)CCN=Cc1c(O)n(-c2cccc(C(F)(F)F)c2)c(=O)[nH]c1=O	none
Cc1[nH]c2ccccc2c1/C=N/O	none
CCC(C)NC(=O)c1c(N)n(CC2CCCO2)c2nc3ccccc3nc12 (stereo not given)	Fluor 339 460 2.5 (not shown: DPM-DC inhibit)
Cc1cccc(N2CCc3c2nc2ccccc2c3N)c1	Fluor 339 460 3.8 (not shown: DPM-DC inhibit)
CCCCn1c(O)c(C=Nc2c(C)n(C)n(-c3ccccc3)c2=O)c(=O)[nH]c1=O	none
Nc1c(C(=O)NCCc2ccccc2)c2nc3ccccc3nc2n1CCN1CCOCC1	Fluor 339 460 3.9 (not shown: DPM-DC inhibit)
COCCn1cc(C(=O)N2CCC3(CC2)OCCO3)c2c3ccccc3n(C)c2c1=O	Fluor 339 460 4.3 (not shown: DPM-DC inhibit)
CC(=NCCCn1ccnc1)c1c(O)n(C)c(=O)n(C)c1=O	none
CCCCOCCCn1c(N)c(C(=O)OC(C)COC)c2nc3ccccc3nc21 (stereo not given)	Fluor 339 460 2.4 (not shown: DPM-DC inhibit)
CN1CCc2nc(SCC(=O)OC(C)(C)C)c(C#N)cc2C1	Fluor 339 460 2.3 (not shown: DPM-DC inhibit)
c1ccc2c3c([nH]c2c1)CNCC3	none
COc1cc(OC)c(OC)cc1CNCCc1ccc(OC)c(OC)c1	MK inhibit 42
Nc1ccccc1C(=O)OCCOc1ccccc1	Fluor 339 460 2.8
CCCNc1oc(-c2cccc3ccccc23)nc1C#N	Fluor 339 460 3.8 (not shown: DPM-DC inhibit)
Nc1c(C(=O)NCCN2CCOCC2)c2nc3ccccc3nc2n1Cc1ccco1	Fluor 339 460 3.9 (not shown: DPM-DC inhibit)
COc1ccc(CCNC(=O)c2c(N)n(CCN3CCOCC3)c3nc4ccccc4nc23)cc1	Fluor 339 460 3.4 (not shown: DPM-DC inhibit)
Cc1cccc(-n2c(O)c(C=NCc3cccnc3)c(=O)[nH]c2=O)c1C	none
C=CCOC(=O)COc1cc(C)cc2oc(=O)c3c(c12)CCC3	Fluor 339 460 2.4 (not shown: DPM-DC inhibit)
CC1SC2(CN3CCC2CC3)NC1=O (stereo not given)	none
OC1(c2cccnc2)CC2CCC(C1)N2Cc1nnnn1Cc1ccccc1 (stereo not given)	none
CCOCC(=O)NC1CCSC1=O (stereo not given)	PMK inhibit 25
CN1C(=O)N(C)C(=O)C2(Sc3ccccc3C2=O)C1=O	Fluor 339 460 5 (not shown: DPM-DC inhibit)
Cc1cc(OCc2nn[nH]n2)c2c3c(c(=O)oc2c1)CCCC3	Fluor 339 460 3.8 (not shown: DPM-DC inhibit)
CCC(=NCC1CCCO1)c1c(O)n(-c2ccccc2)c(=O)[nH]c1=O (stereo not given)	none
CC(C)(C)OC(=O)c1c(N)n(Cc2ccco2)c2nc3ccccc3nc12	Fluor 339 460 2.5 (not shown: DPM-DC inhibit)
CCC(=NCCCN1CCOCC1)c1c(O)n(Cc2ccccc2)c(=O)[nH]c1=O	none
CCOC(=O)c1c(N)n(CCN2CCCCC2)c2nc3ccccc3nc12	Fluor 339 460 4.9 (not shown: DPM-DC inhibit)
COc1cc(OC)c(OC)cc1CNC(C)C(O)c1ccccc1 (stereo not given)	none
COc1ccc(CN2CCN(c3ccccc3)CC2)c(C)c1C	MK inhibit 50
Cc1ccc2cc3cc(C(=O)N4CCC5(CC4)OCCO5)oc3nc2c1	Fluor 339 460 3.5
CCOc1ccc(Br)c(C2(O)CC(C)N(C)CC2C)c1 (stereo not given)	none
CC(NC(=O)Oc1ccccc1)C(c1cccs1)N1CCOCC1 (stereo not given)	none
Cc1cc2c(C(F)(F)F)cc(=O)oc2c2c1NCCC2	PMK inhibit 26
Cc1cc(C)n2nc(C)[n+](C)c2n1	none
COP(=S)(OC)SCN1C(=O)c2ccccc2C1=O	none
Fc1ccccc1N1CCN(Cc2ccc3c(c2)OCO3)CC1	none
Cn1cc(CCC(=O)N2CCC3(CC2)OCCO3)c2ccccc21	none
O=P1(NC2CCCC2)COc2ccccc2OC1	DPM-DC inhibit active
Cc1cc(N2CCOCC2)nc2ccc(NC(=O)CCC(=O)N3CCC4(CC3)OCCO4)cc12	Fluor 339 460 4.8 (not shown: DPM-DC inhibit)
CCCCn1c(C)c(C(=O)OCC)c2c(CN3CCOCC3)c(O)ccc21	none
COCCNC(=O)c1c(NC(=O)c2ccco2)n(Cc2ccccc2)c2nc3ccccc3nc12	Fluor 339 460 3.8 (not shown: DPM-DC inhibit)
CCCCn1c(N)c(C(=O)NCCN2CCOCC2)c2nc3ccccc3nc21	Fluor 339 460 2.1 (not shown: DPM-DC inhibit)

Screening results as filed in PubChem.
